Among the data in PubChem BioAssay (NCI) are growth values, retold here.

Holding throughout (assay): NCI-60 one-dose screen, 48 h (100 = growth as untreated, 0 = no growth, -100 = all killed)
What all share (details): 10 µM unless noted

In experiment [1] the test system is SR leukemia.
Experiment [2] deals with RPMI-8226 leukemia.
The subject of experiment [3] is OVCAR-8 ovarian.
In experiment [4] the test system is OVCAR-5 ovarian.
Experiment [5] relates to OVCAR-4 ovarian.
Experiment [6] deals with SK-OV-3 ovarian.
Experiment [7] relates to IGROV1 ovarian.
Experiment [8] deals with OVCAR-3 ovarian.
Experiment [9] concerns HS 578T breast.
The subject of experiment [10] is NCI/ADR-RES ovarian.

Structures are written as SMILES. This is part of a sample that, as a whole, favours compounds with a hit. Of some 83,000 tested, about 20% had one in any assay.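 For each line, cells grew in 96-well plates with the test compound present at a single concentration for 48 hours.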 Values without a mark were called inactive. Activity calls are given as the source filed them. Rule for the calls: active = growth percent below 10; inactive = the rest.

As for `c1ccc2c(-c3c4ccsc4cc4[nH]c5ccccc5c34)c[nH]c2c1`, the growth is 25.7% in experiment [1]; 14.8% in experiment [2]; 56.9% in experiment [3]; 75.2% in experiment [4]; 40.8% in experiment [5]; 49.5% in [6]. Besides, the growth was 38.1% in experiment [7], 13.8% in experiment [8], 33.4% in experiment [9] and 20.4% in experiment [10].

For `CC(=O)Nc1ccc(S(=O)(=O)NC2CCCCC2)cc1`, the growth in experiment [1] was 99%; in experiment [2], 94.3%; in experiment [3], 101%; in experiment [4], 93.9%; in experiment [5] it was 113%; in experiment [6] it was 97.3%. For the same molecule, the growth in experiment [7] was 103%; in [8], 110%; in experiment [9] it was 92.7%; in [10], 99.7%.

For `COc1ccc(-c2c[nH]c(C(=O)O)c2-c2cc(OC)c3c(c2OC)OCO3)cc1`, the growth in [1] was 106%; in experiment [2] it was 140%; in experiment [3], 101%; in experiment [4], 96.5%; in [5], 100%; in experiment [6], 119%. Also, the growth in experiment [7] was 103%; in experiment [8], 109%; in experiment [9], 99.9%; in experiment [10], 99.2%.

Take `N#Cc1cc(-c2nc3ccccc3s2)c(=O)n(NS(=O)(=O)c2ccc(Cl)cc2)c1N`: the growth is 110% in experiment [1]; 100% in experiment [2]; 110% in experiment [3]; 102% in experiment [4]; 103% in [5]; 83.7% in [6]. Besides, the growth was 95.5% in experiment [7], 107% in [8], 99.7% in experiment [9] and 104% in experiment [10].

Consider `Nc1ncc(C#Cc2cncc(NC(=O)c3cccc(C(F)(F)F)c3)c2)c2cccnc12`, for which the growth in experiment [1] was 37.7%; in experiment [2], 60.7%; in experiment [3], 47.5%; in [4] it was 52.9%; in [5], 25.6%; in [6] it was 67.3%. Besides, the growth was 40.4% in experiment [7], 84.6% in experiment [8], 27% in [9] and 66.1% in experiment [10].

Take `COc1cc(NCCCN(CC(C)C)CC(C)C)c2ncccc2c1`: the growth in [1] is 84.9%; in [2], 78%; in [3], 94.5%; in experiment [4], 114%; in [5] it was 17.2%; in experiment [6] it was 90.1%. Moreover, the growth is 80.3% in experiment [7], 69.5% in [8], 92.3% in experiment [9] and 79.8% in experiment [10].

Consider `COc1ccc(/C=C/C(=O)c2ccc(Nc3ncnc4ccccc34)cc2)cc1OC`, for which the growth in experiment [1] is 16.7%; in experiment [2] it was -11.4% (active); in experiment [3] it was 65%; in [4] it was 103%; in [5], 85.5%; in experiment [6] it was 102%. The growth in experiment [7] was 76.3%; in experiment [8] it was 74.9%; in experiment [9], 110%; in experiment [10], 78.1%.

For `COc1cc2c(cc1[N+](=O)[O-])-c1ccc([N+](=O)[O-])cc1/C2=N\O`, the growth in experiment [1] is 62%; in experiment [2], 84%; in [3] it was 80.1%; in experiment [4], 102%; in experiment [5] it was 79.6%; in experiment [6], 96.4%. The growth in experiment [7] was 97.3%; in experiment [8] it was 104%; in experiment [9] it was 89%; in experiment [10], 77.1%.

As for `CCN(CC)CCCC(C)Nc1c2c(nc3ccc(OC)cc13)CCCC2` (stereo not given), the growth was 93.6% in experiment [1]; 100% in [2]; 105% in experiment [3]; 90.2% in experiment [4]; 103% in experiment [5]; 119% in experiment [6]. Moreover, the growth was 98.1% in experiment [7], 102% in experiment [8], 93.5% in experiment [9] and 96.8% in experiment [10].

Regarding `COc1ccccc1N1CCN(C(=O)c2ccc3nc(NC(=O)c4ccc(NCCc5ccccc5)c([N+](=O)[O-])c4)sc3c2)CC1`, the growth in experiment [1] is 3.74% (active); in experiment [2], 92.3%; in experiment [3], 81.6%; in experiment [4], 93.6%; in experiment [5] it was 2.92% (active); in experiment [6] it was 92.4%. For the same molecule, the growth in [7] is 91.8%; in experiment [8], 70.3%; in experiment [9] it was 48.5%; in [10], 89.6%.

For `C#CC(=O)Nc1cccc(Nc2nc3c(c(NCc4ccccc4)n2)CCCC3)c1`, the growth in [1] is -27% (active); in experiment [2], -23.7% (active); in experiment [3], -89.6% (active); in [4], -45% (active); in experiment [5], -95.3% (active); in [6] it was -98.5% (active). The growth was -42.6% (active) in [7], -82.9% (active) in experiment [8], -5.41% (active) in [9] and 5.07% (active) in [10].

With `Clc1ccc(C2CC(c3cccc(Nc4ccncc4)c3)=NN2c2ccccc2)cc1` (stereo not given), the growth was 2.19% (active) in experiment [1]; 1.08% (active) in experiment [2]; -7.33% (active) in experiment [3]; 82.6% in [4]; 45.5% in experiment [5]; 81.4% in [6]. Further, the growth is 25.9% in experiment [7], 64.4% in experiment [8], 83.9% in experiment [9] and 78.8% in experiment [10].
